Laboratory results published in PubChem BioAssay (NCATS).
Inconclusive results are not listed. Where a call stands in place of a potency, no number is given. Values without a mark were called inactive. The source made the active and inactive calls. Calls come from the whole dose curve; as a rule, active = well fitted cell-killing curve with a large enough effect; inconclusive = small, poorly fitted or top-dose-only effect, or effect the other way; inactive = no such curve, though single readings can be large or run the other way.

Assay: Viability qHTS for spleen associated tyrosine kinase inhibitor (SYKi) naive MV4-11 cells (AID 1963823); note: nearly all actives have a fitted effect of over 40% in size
Conditions: MV4-11 AML viability, CellTiter-Glo luminescence, 72 h; series mostly up to 45 µM
Procedure, shortened: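 SYKi-naive MV4-11 AML cells, 500 per well, were exposed to library compounds for 72 hr at 37 C, 5% CO2. Viability was then read by CellTiter-Glo luminescence after 10 min at room temperature.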
Potency is the fitted concentration of half-maximal effect.

Row | SMILES | Potency | viability (% of control)
1 | Cc1nc2ccccc2c(-c2ccc3c4c(ccnc24)CCO3)c1[C@H](OC(C)(C)C)C(=O)O | inactive | 
2 | C#CC(=O)N(c1ccc(OC)cc1OC)C(C(=O)NCC(=O)OCC)c1cccs1 (stereo not given) | 0.116 µM (active) | 
3 | C=C1CC[C@@H]2[C@](C)(CO)[C@H](O)CC[C@@]2(C)[C@@H]1CC(O)C1=CCOC1=O (stereo not given in full) | 9.04 µM (active) | 
4 | COc1ccc(CCN(C)CCCC(C#N)(c2cc(OC)c(OC)c(OC)c2)C(C)C)cc1OC (stereo not given) | 23.7 µM (active) | 
5 | COc1ccc2c(c1)N1C(=O)C[C@@]34C=CC[N@+]5([O-])CC[C@H]2[C@H](CC3)[C@@]145 | 6.4 µM (active) | 
6 | CO[C@H]1/C=C/O[C@@]2(C)Oc3c(C)c(O)c4c(O)c(c(/C=N\N5CCN(C6CCCC6)CC5)c(O)c4c3C2=O)NC(=O)/C(C)=C\C=C\[C@H](C)[C@H](O)[C@@H](C)[C@@H](O)[C@@H](C)[C@H](OC(C)=O)[C@@H]1C | 18.6 µM (active) | 
7 | CC(=O)O[C@@H]1C(=O)C(C)=C(CCC(C)CC(=O)O)[C@@]2(C)CCCC(C)(C)C12 (stereo not given in full) | inactive | 
8 | CC1(C)CC(=O)N(CCCCN2CCN(c3ncccn3)CC2)C(=O)C1 | inactive | 
9 | COC(=O)C1=COC(O[C@@H]2O[C@H](COC(=O)/C=C/c3ccc(O)cc3)[C@@H](O)[C@H](O)[C@H]2O)C2C(CO)=CCC12 (stereo not given in full) | inactive | 
10 | CC(=O)O[C@H]1C[C@@](O)(C(C)C)C2[C@@H](OC(=O)c3ccc(O)cc3)C[C@@]3(C)O[C@H]3C[C@]21C (stereo not given in full) | inactive | 
11 | O=C(NCC(=O)N1CCCC1)Nc1ccc2ccccc2c1 | 5.8 µM (active) | 
12 | O=C(O)COCCN1CCN([C@H](c2ccccc2)c2ccc(Cl)cc2)CC1 | inactive | 
13 | CC(=O)/C=C/C1(O)C(C)(C)CC(O)CC1(C)O (stereo not given) | inactive | 
14 | C=C1[C@@H](C)[C@H]2[C@H](Cc3c[nH]c4ccccc34)NC(=O)[C@]23C(=O)/C=C/C(=O)[C@H](O)/C(C)=C\[C@@H](C)C/C=C/[C@H]3[C@@H]1O | 2 µM (active) | 
15 | C=CC1(C)CC(O)C2(CCC3C(C)(C(=O)O)CCCC3(C)C2=O)C1 (stereo not given) | inactive | 
16 | O=C(O)C[C@H]1CCC(=O)[C@@H]1C/C=C\CCOC1OC(CO)C(O)C(O)C1O (stereo not given in full) | inactive | 
17 | CC(C)(O)/C=C/CC(C)(O)C1C(O)CC2(C)C3CCC4C(C)(C)C(=O)CCC4(C)C3CCC12C (stereo not given) | inactive | 
18 | O=C(O[C@H]1[C@H](Oc2ccc(O)cc2CO)O[C@H](CO)[C@@H](O)[C@@H]1O)c1ccccc1 | inactive | 
19 | CC(C)C1(O)NC(=O)C(CC2(O)c3ccccc3N3C(=O)C(C)(C)NC32)n2c1nc1ccccc1c2=O (stereo not given) | inactive | 
20 | CC1(C)CCC(C)(C)c2cc3c(cc21)Sc1ccccc1N=C3c1ccc(C(=O)O)cc1 | inactive | 

Row | SMILES | Potency | viability (% of control)
21 | C/C=C(\C)C(=O)O[C@@H](C)[C@H]1CC[C@]2(O)C3CCC4C[C@@H](OC5CC(OC)C(OC6CC(OC)C(OC7CC(OC)C(OC8OC(C)C(OC9OC(CO)C(O)C(O)C9O)C(OC)C8O)C(C)O7)C(C)O6)C(C)O5)CC[C@]4(C)C3[C@H](O)[C@@H](O)[C@]12C (stereo not given in full) |  | 34.7% [at 9.25 µM]
22 | COc1cc(C2Oc3c(OC)cc(CCCO)cc3C2CO)ccc1O (stereo not given) | inactive | 
23 | COc1cc(C)c(C(=O)O[C@H]2[C@@H](OC(C)=O)[C@H](n3ccc(=O)[nH]c3=O)O[C@@H]2CO)c(OC)c1 | inactive | 
24 | COC(=O)C1=CO[C@@H](O[C@@H]2O[C@H](CO)[C@@H](O)[C@H](O)[C@H]2O)[C@@H]2C(C)CC(=O)[C@]12O (stereo not given in full) | inactive | 
25 | COC(=O)Cc1cc2c(c([N+](=O)[O-])c1)N(C(=O)CC[C@H](N)C(=O)O)CC2 | inactive | 
26 | CC1(C)CC2C(O)C3=C(CC(C)(O)C2C1)C(=O)OC3 (stereo not given) | inactive | 
27 | OC[C@H]1O[C@@H](Oc2ccccc2)[C@H](O)[C@@H](O)[C@@H]1O | inactive | 
28 | C[C@@H](c1ccccc1)N(C(N)=NC#N)c1cccc2ncccc12 | inactive | 
29 | C[C@@H]1CC2C3C[C@H](F)C4=CC(=O)C=C[C@]4(C)[C@@]3(F)[C@@H](O)C[C@]2(C)[C@@]1(OC(=O)c1ccco1)C(=O)SCF (stereo not given in full) | 6.61 µM (active) | 
30 | CC1CC(=O)C2C(O)(C1)CC(O)C13OC1c1c(O)cccc1C(=O)C23O (stereo not given) | 14.3 µM (active) | 
31 | C=C[C@H]1[C@H](O[C@@H]2O[C@H](CO)[C@@H](O)[C@H](O)[C@H]2O)OC=C(C(=O)OC)[C@H]1C[C@@H]1c2cc(O)c(O)cc2CCN1C(C)=O | inactive | 
32 | O=C(CC(c1ccccc1)c1ccccc1)N1CCN(C(c2ccccc2)c2ccccc2)CC1 | 13 µM (active) | 
33 | CCOc1nc(NC(=O)Cc2cc(OC)ccc2OC)cc(N)c1C#N | inactive | 
34 | C[C@H]1[C@H](C)CC[C@]2(C(=O)O)CC[C@]3(C(=O)O)C(=CCC4[C@@]5(C)CC[C@H](O[C@@H]6O[C@@H](C)[C@H](O)[C@@H](O)[C@H]6O)C(C)(C)C5CC[C@]43C)[C@H]12 (stereo not given in full) | inactive | 
35 | COc1ccc(CNCc2cccc3ccccc23)cc1 | inactive | 
36 | CC1=CC(=O)CC(C)(C)C1CO[C@@H]1O[C@H](CO)[C@@H](O)[C@H](O)[C@H]1O (stereo not given in full) | inactive | 
37 | COC(=O)CC[C@H](NC(=O)[C@H](CC(C)C)NC(=O)OCc1ccccc1)C(=O)N[C@@H](Cc1cnc[nH]1)C(=O)N[C@@H](CC(=O)OC)C(=O)CF |  | 80.3% [at 9.25 µM]
38 | C[C@H]1CC(=O)Nc2cccc(-c3cnn(C(C)(C)C)c3)c2N1 | inactive | 
39 | COc1c(C(CC(C)C)OC(C)=O)ccc(Oc2c(O)cc(C)cc2/C=C/C(C)=O)c1C(=O)O (stereo not given) | inactive | 
40 | CC/C(C)=C/C(=O)OC1C(OC2(C)CCC3C(C4C(C)CCC42)C3(C)C)OC(C)C(O)C1O (stereo not given) | 8.93 µM (active) | 
